Among the data in PubChem BioAssay (Tox21) are Potency, viability change, negative = cytotoxic and activity change, negative = cytotoxicity values, retold here.

Results filed as inconclusive are left out. A call without a number means that no potency is given here. Unmarked numbers belong to inactive results. The source made the active and inactive calls. Calls follow the shape of the dose curve; as a rule, active = well fitted cell-killing curve with a large enough effect in the repeat runs; inconclusive = weak or mixed curves, or effect the other way; inactive = flat fitted curve, though single readings scatter.

The first assay can be described thus: cAMP Responsive Elements (CRE) small molecule antagonists, cell-based qHTS assay: qHTS cell viability counter screen (AID 2060913). Also: nearly all actives have a fitted effect of over 40% in size. Also: potency is read from the fitted curve at half-maximal effect. The settings on record: CRE-bla HEK293T viability, CellTiter-Glo luminescence, 5 h; series mostly up to 92.4 µM. Put shortly:
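HEK293T CRE-bla, 2,000 cells/well, 18 h preincubation; cpd in DMSO + NKH477 0.25 uM final, 3 h 37 C/5% CO2; LiveBLAzer 2 h RT, then CellTiter-Glo 30 min RT, luminescence.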
For the compound `CCc1c(Br)c(Br)c(Br)c(Br)c1Br`, the Potency entry is “inactive”.

Take `O=c1[nH]cnc2[nH]ncc12`: the Potency result was “inactive”.

On to `CCCN(CCC)S(=O)(=O)c1ccc(C(=O)O)cc1`, for which the Potency entry was “inactive”.

In the case of `Cn1cnc2c(F)c(Nc3ccc(Br)cc3Cl)c(C(=O)NOCCO)cc21`, the Potency entry is “inactive”.

Regarding `CN1CCC(=C2c3ccccc3CCc3cccnc32)CC1`, the Potency result was “inactive”.

Regarding `CCOC(=O)c1cccnc1`, the Potency result is “inactive”.

For `CCCCCCCCCOC(=O)c1ccc(O)cc1`, the Potency is 47.9 µM (active).

For `O=C(O)c1cc(=O)[nH]c(=O)[nH]1`, the Potency result is “inactive”.

With `CCCCN1C[C@H](O)[C@@H](O)[C@H](O)[C@H]1CO`, the Potency result was “inactive”.

Turning to `CCC(=O)OCCOc1ccccc1`, the Potency entry is “inactive”.

With `O=C(O)c1cccc(Cl)n1`, the Potency entry was “inactive”.

Regarding `CC1=NN(c2ccc(S(=O)(=O)O)cc2)C(=O)C1N=Nc1ccccc1` (stereo not given), the Potency entry is “inactive”.

In the case of `C[C@@H](O)[C@H](N)C(=O)O`, the viability change, negative = cytotoxic was -1.62% [at 18.9 µM].

Take `N#Cc1ccccc1`: the Potency entry was “inactive”.

On to `CCCCC1(COC(=O)CCC(=O)O)C(=O)N(c2ccccc2)N(c2ccccc2)C1=O`, for which the Potency entry was “inactive”.

Take `Clc1cccc(Cl)n1`: the Potency result was “inactive”.

For the compound `ClC(Cl)(Cl)c1ccc(C(Cl)(Cl)Cl)cc1`, the Potency result was “inactive”.

Regarding `CC(=O)c1ccc2ccc3ccccc3c2c1`, the Potency result is “inactive”.

Turning to `COC1CCC=CO1` (stereo not given), the Potency entry was “inactive”.

For the compound `O=Cc1ccc(Cl)cc1`, the Potency entry was “inactive”.

Regarding `O=C[O][Al]([O]C=O)[O]C=O`, the Potency result is “inactive”.

`COc1c(Cl)ccc(Cl)c1C(=O)O`: the Potency entry is “inactive”.

For `Cn1c(=O)c2[nH]cnc2n(C)c1=O`, the Potency result was “inactive”.

As for `c1ccc(-c2ccc(-c3ccccc3)cc2)cc1`, the viability change, negative = cytotoxic is 0.929% [at 18.9 µM].

With `CCCCOC(O)CC` (stereo not given), the Potency entry was “inactive”.

Regarding `O=C(CCN1CCN(CCO)CC1)N1c2ccccc2Sc2ccc(C(F)(F)F)cc21`, the Potency result is “inactive”.

As to `CC1CC(=O)CC(C)(C)C1` (stereo not given), the Potency result was “inactive”.

In the case of `CCc1cccc(CC)c1`, the Potency result was “inactive”.

In the case of `CC(=O)N[C@@H](CO)C(=O)N[C@@H](CC(=O)O)C(=O)N[C@@H](CCCCN)C(=O)N1CCC[C@H]1C(=O)O`, the Potency result was “inactive”.

For `C=C[Si](OC(C)=O)(OC(C)=O)OC(C)=O`, the Potency entry is “inactive”.

As for `O=C(CCCCC(=O)Nc1c(I)cc(I)c(C(=O)O)c1I)Nc1c(I)cc(I)c(C(=O)O)c1I`, the Potency entry was “inactive”.

As to `CN(C)CCCSc1ccccc1NC(=O)/C=C/c1ccccc1`, the Potency entry is “inactive”.

In the case of `O=c1[nH]cnc2ccccc12`, the Potency entry is “inactive”.

`CCN(CC)C(=O)/C(C#N)=C/c1cc(O)c(O)c([N+](=O)[O-])c1`: the Potency result was “inactive”.

Regarding `NC(=O)c1cc[n+](CC2=C(C(=O)[O-])N3C(=O)[C@@H](NC(=O)Cc4cccs4)[C@H]3SC2)cc1`, the Potency entry is “inactive”.

For the compound `CCCC/C=C/CCCCO`, the Potency entry was “inactive”.

Regarding `CCCCCCCCCCCCCCCCOP(=O)([O-])OCC[N+](C)(C)C`, the Potency entry is “inactive”.

Regarding `ClC/C=C/CCl`, the Potency entry was “inactive”.

With `C=CC(=O)OCCCCCC`, the Potency entry was “inactive”.

With `CC(=O)N(CC(O)CO)c1c(I)c(C(=O)NCC(O)CO)c(I)c(C(=O)NCC(O)CO)c1I` (stereo not given), the Potency result was “inactive”.

The nature of another assay: cAMP Responsive Elements (CRE) small molecule agonists, cell-based qHTS assay: qHTS cell viability counter screen (AID 2060914).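 Also: viability read after 3 h of compound exposure; nearly all actives have a fitted effect of over 50% in size.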 As to conditions: CRE-bla HEK293T viability, CellTiter-Glo luminescence, 5 h; series mostly up to 92.4 µM. Put shortly:
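Cytotoxicity counter screen multiplexed with the CRE-bla reporter assay in HEK 293T cells: 3 h compound exposure at 37 °C, followed by CellTiter-Glo luminescence measured in the same wells.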
(In general: qHTS replaces the single test concentration by a dilution series.)
With `CCc1c(Br)c(Br)c(Br)c(Br)c1Br`, the Potency result is “inactive”.

On to `O=c1[nH]cnc2[nH]ncc12`, for which the Potency result is “inactive”.

`CCCN(CCC)S(=O)(=O)c1ccc(C(=O)O)cc1`: the Potency result was “inactive”.

Regarding `Cn1cnc2c(F)c(Nc3ccc(Br)cc3Cl)c(C(=O)NOCCO)cc21`, the Potency result is “inactive”.

`CN1CCC(=C2c3ccccc3CCc3cccnc32)CC1`: the Potency result is “inactive”.

As to `CCOC(=O)c1cccnc1`, the Potency entry was “inactive”.

Regarding `CCCCCCCCCOC(=O)c1ccc(O)cc1`, the Potency result was “inactive”.

For the compound `O=C(O)c1cc(=O)[nH]c(=O)[nH]1`, the Potency entry is “inactive”.

In the case of `CCCCN1C[C@H](O)[C@@H](O)[C@H](O)[C@H]1CO`, the Potency entry was “inactive”.

Consider `CCC(=O)OCCOc1ccccc1`, for which the Potency result is “inactive”.

In the case of `O=C(O)c1cccc(Cl)n1`, the Potency result is “inactive”.

On to `CC1=NN(c2ccc(S(=O)(=O)O)cc2)C(=O)C1N=Nc1ccccc1` (stereo not given), for which the Potency entry is “inactive”.

On to `C[C@@H](O)[C@H](N)C(=O)O`, for which the activity change, negative = cytotoxicity is -10.8% [at 18.9 µM].

In the case of `N#Cc1ccccc1`, the Potency result was “inactive”.

Take `CCCCC1(COC(=O)CCC(=O)O)C(=O)N(c2ccccc2)N(c2ccccc2)C1=O`: the Potency result is “inactive”.

`Clc1cccc(Cl)n1`: the Potency entry was “inactive”.

Turning to `ClC(Cl)(Cl)c1ccc(C(Cl)(Cl)Cl)cc1`, the Potency result is “inactive”.

On to `CC(=O)c1ccc2ccc3ccccc3c2c1`, for which the Potency entry is “inactive”.

With `COC1CCC=CO1` (stereo not given), the Potency result is “inactive”.

Take `O=Cc1ccc(Cl)cc1`: the Potency result was “inactive”.

For `O=C[O][Al]([O]C=O)[O]C=O`, the Potency entry was “inactive”.

Take `COc1c(Cl)ccc(Cl)c1C(=O)O`: the Potency result was “inactive”.

With `Cn1c(=O)c2[nH]cnc2n(C)c1=O`, the Potency result was “inactive”.

`c1ccc(-c2ccc(-c3ccccc3)cc2)cc1`: the activity change, negative = cytotoxicity was 0.504% [at 18.9 µM].

As for `CCCCOC(O)CC` (stereo not given), the Potency entry is “inactive”.

With `O=C(CCN1CCN(CCO)CC1)N1c2ccccc2Sc2ccc(C(F)(F)F)cc21`, the Potency result was “inactive”.

With `CC1CC(=O)CC(C)(C)C1` (stereo not given), the Potency result was “inactive”.

With `CCc1cccc(CC)c1`, the Potency entry was “inactive”.

For the compound `CC(=O)N[C@@H](CO)C(=O)N[C@@H](CC(=O)O)C(=O)N[C@@H](CCCCN)C(=O)N1CCC[C@H]1C(=O)O`, the Potency entry is “inactive”.

With `C=C[Si](OC(C)=O)(OC(C)=O)OC(C)=O`, the Potency result was “inactive”.

`O=C(CCCCC(=O)Nc1c(I)cc(I)c(C(=O)O)c1I)Nc1c(I)cc(I)c(C(=O)O)c1I`: the Potency entry was “inactive”.

On to `CN(C)CCCSc1ccccc1NC(=O)/C=C/c1ccccc1`, for which the Potency result was “inactive”.

In the case of `O=c1[nH]cnc2ccccc12`, the Potency result was “inactive”.

As for `CCN(CC)C(=O)/C(C#N)=C/c1cc(O)c(O)c([N+](=O)[O-])c1`, the Potency entry was “inactive”.

`NC(=O)c1cc[n+](CC2=C(C(=O)[O-])N3C(=O)[C@@H](NC(=O)Cc4cccs4)[C@H]3SC2)cc1`: the Potency result was “inactive”.

In the case of `CCCC/C=C/CCCCO`, the Potency result was “inactive”.

For the compound `CCCCCCCCCCCCCCCCOP(=O)([O-])OCC[N+](C)(C)C`, the Potency result is “inactive”.

On to `ClC/C=C/CCl`, for which the Potency result was “inactive”.

Consider `C=CC(=O)OCCCCCC`, for which the Potency result was “inactive”.

As for `CC(=O)N(CC(O)CO)c1c(I)c(C(=O)NCC(O)CO)c(I)c(C(=O)NCC(O)CO)c1I` (stereo not given), the Potency result is “inactive”.
